From PubChem BioAssay (NCI)
Compounds without any hit were thinned out: in the full panel of roughly 83,000, 20% have a hit.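 Growth was measured after 48 h exposure to one concentration of compound in 96-well plates. Values under 10 count as active.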 Unmarked numbers belong to inactive results. Active and inactive are the calls of the source.

Key:
Experiment in all cases: NCI-60 one-dose screen, 48 h (100 = growth as untreated, 0 = no growth, -100 = all killed)
NCI-H23 lung = details: 10 µM unless noted
NCI-H226 lung = details: 10 µM unless noted
NCI-H322M lung = details: 10 µM unless noted
HOP-62 NSCLC = details: 10 µM unless noted
NCI-H460 lung = details: 10 µM unless noted
HOP-92 NSCLC = details: 10 µM unless noted
NCI-H522 lung = details: 10 µM unless noted
A549/ATCC NSCLC = details: 10 µM unless noted
786-0 renal = details: 10 µM unless noted
COLO 205 colon = details: 10 µM unless noted
DU-145 prostate = details: 10 µM unless noted
K-562 leukemia = details: 10 µM unless noted
MALME-3M melanoma = details: 10 µM unless noted
MDA-MB-231 breast = details: 10 µM unless noted
RXF 393 renal = details: 10 µM unless noted
SF-268 CNS = details: 10 µM unless noted
SF-295 CNS = details: 10 µM unless noted
SF-539 CNS = details: 10 µM unless noted
UACC-257 melanoma = details: 10 µM
M14 melanoma = details: 10 µM unless noted

SMILES | growth (NCI-H23 lung) | growth (NCI-H226 lung) | growth (NCI-H322M lung) [%] | growth (HOP-62 NSCLC) | growth (NCI-H460 lung) | growth (HOP-92 NSCLC) | growth (NCI-H522 lung) | growth (A549/ATCC NSCLC) | growth (786-0 renal) | growth (COLO 205 colon) | growth (DU-145 prostate) | growth (K-562 leukemia) | growth (MALME-3M melanoma) | growth (MDA-MB-231 breast) | growth (RXF 393 renal) | growth (SF-268 CNS) | growth (SF-295 CNS) | growth (SF-539 CNS) | growth (UACC-257 melanoma) | growth (M14 melanoma)
Nc1ccc(-c2nnc(SCc3ccc(O)c4ncccc34)n2-c2ccccc2)cc1 | 13.2% | 44% | 23.7 | 17% | 5.71% (active) | -21% (active) | 17.5% | 14.1% | 19.9% | 4.41% (active) | 24.1% | 15.9% | 5.24% (active) | 17% | 13.5% | 23.3% | 0.907% (active) | 10.5% | 3.16% (active) | 14.9%
C=C1C(=O)O[C@@H]2C[C@@H](C)/C=C\C(=O)[C@](C)(OC(C)=O)C[C@H](OC(=O)/C(C)=C\C)[C@@H]12 | -13.9% (active) | -43.4% (active) | 88 | 74.6% | 20% | -35.6% (active) | -82.4% (active) | 72.9% | -62.8% (active) | -78.3% (active) | 3.77% (active) | – | -36.4% (active) | -71.8% (active) | -88.1% (active) | -1.46% (active) | 70.6% | -57.5% (active) | -76.1% (active) | -37.1% (active)
O=C(Cn1cc(CN2C(=O)c3ccc([N+](=O)[O-])cc3C2=O)nn1)Nc1ccc(F)cc1Cl | 98% | 101% | 100 | 109% | 106% | 79.7% | 93.1% | 99.1% | 93.9% | 110% | 106% | 97.9% | 83.3% | 92.4% | – | 99.8% | 104% | 93.9% | 97.8% | 94.8%
COc1ccccc1N1CCN(C2=NN=C(c3cccc(Cl)c3)c3ccccc3C2)CC1 | 31.6% | 57.5% | 37 | 34.3% | 1.95% (active) | 46.8% | -27.1% (active) | 17.2% | 27% | -38.7% (active) | 2.18% (active) | 3.9% (active) | 44.9% | -3.39% (active) | – | 22.6% | 19.3% | -11.6% (active) | 56.3% | 6.83% (active)
COc1ccc(-c2cc(-c3cccc4ccccc34)n3c(n2)nc2ccccc23)cc1 | 62.2% | 49.1% | 73.5 | 26% | 13.5% | 38.4% | 50.3% | 29% | 36.5% | 74% | 37.8% | 37.2% | 32.4% | 78.2% | – | 46.6% | 20.2% | 45.7% | 68.8% | 52.1%
N#C/C(=C\c1ccc(-c2ccc(F)cc2)o1)C(=O)Nc1ncc(Cc2ccc(Cl)cc2Cl)s1 | -37.2% (active) | 69.3% | 13.8 | -34.7% (active) | -74.2% (active) | 36.7% | -8.78% (active) | -48% (active) | -28.3% (active) | 66.8% | -46.5% (active) | 15.5% | -52.7% (active) | 20.1% | – | 1.24% (active) | 3.15% (active) | -2.12% (active) | 84.1% | 2.18% (active)
COc1ccc(C2CC(c3ccc(Nc4nc(NCCO)nc(Nc5ccc(Cl)cc5)n4)cc3)=Nc3c(N)nc(N)nc3N2)cc1 (centres undefined) | 57.8% | 88.7% | 93.2 | 37.4% | 63% | 74.6% | 56.1% | 95.1% | 71% | 92.1% | 73.1% | -10.1% (active) | 113% | 77.3% | – | 81.6% | 82% | 84.4% | 113% | 94.7%
